# This is a sample that favours compounds with a hit; in the whole collection about 6.9% have one here.
# L3MBTL1 block: inhibitors of human L3MBTL1 | AlphaScreen L3MBTL1–H3K9me1 peptide binding | 0.66% of 230,000 active | Potency, µM (doses to about 57.1 µM), inactives show top-dose activity, negative = inhibition, hits mostly inhibitors; note: % is set by controls: 0 for no effect and ±100 for the full control effect; nearly all actives have a fitted effect of over 60% in size
#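 First, the protein-peptide complex forms for 30 min at room temperature (L3MBTL1 50 nM, biotinylated H3K9me1 peptide 75 nM). Next, compounds are pin-transferred and incubated 30 min. Finally, AlphaScreen beads are added and read after 30 min.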
# JMJD2A Tudor: blocks the human JMJD2A Tudor domain | O75164 | AlphaScreen JMJD2A-Tudor / H3K4me3 peptide binding | Potency, µM (titrated, usually from 114 µM), for the others: at the highest dose activity change, negative = inhibition, hits mostly inhibitors | 4.4% of 390,000 active; note: % is set by controls: 0 for no effect and ±100 for the full control effect; nearly all actives have a fitted effect of over 50% in size
# HP1b binding inh: inhibitors of HP1-beta chromodomain binding to methylated histone tails; P83916; AlphaScreen HP1-beta / biotin-H3K9me3 peptide binding; Potency, µM (highest dose often 114 µM), inactives show top-dose activity change, negative = inhibition, usual class: inhibitors; 0.56% of 390,000 active; AID 540317; note: nearly all actives have a fitted effect of over 70% in size
#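 Compound inhibition of the preformed complex between 50 nM HP1-beta and 50 nM biotinylated H3K9me3 peptide was read by AlphaScreen. Buffer was PBS pH 7.4 with 0.01% Tween-20. Incubations ran 30 min at room temperature, with 10 ug/mL donor/acceptor beads.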
# PLK1 PBD block: blocks phosphopeptide binding to human PLK1 polo-box domain. 2.8% of 360,000 active. Plk1 PBD binding of FITC phosphopeptide, fluorescence polarization. P53350. AID 720504. Potency, µM, for the others: max response, negative = inhibition, usual class: inhibitors; note: series mostly up to about 57 µM; % is set by controls: 0 for no effect and ±100 for the full control effect; nearly all actives have a fitted effect of over 65% in size
# BAZ2B block: inhibitors of human BAZ2B bromodomain. Q9UIF8. AlphaScreen BAZ2B-H3K14Ac peptide displacement. Potency, µM (doses to about 114 µM), for inactives: at the top dose activity change, negative = inhibition, most hits filed as inhibitors. 4.4% of 360,000 active; note: % is set by controls: 0 for no effect and ±100 for the full control effect; nearly all actives have a fitted effect of over 60% in size
# Target sequence (Q9UIF8 whole entry, looked up): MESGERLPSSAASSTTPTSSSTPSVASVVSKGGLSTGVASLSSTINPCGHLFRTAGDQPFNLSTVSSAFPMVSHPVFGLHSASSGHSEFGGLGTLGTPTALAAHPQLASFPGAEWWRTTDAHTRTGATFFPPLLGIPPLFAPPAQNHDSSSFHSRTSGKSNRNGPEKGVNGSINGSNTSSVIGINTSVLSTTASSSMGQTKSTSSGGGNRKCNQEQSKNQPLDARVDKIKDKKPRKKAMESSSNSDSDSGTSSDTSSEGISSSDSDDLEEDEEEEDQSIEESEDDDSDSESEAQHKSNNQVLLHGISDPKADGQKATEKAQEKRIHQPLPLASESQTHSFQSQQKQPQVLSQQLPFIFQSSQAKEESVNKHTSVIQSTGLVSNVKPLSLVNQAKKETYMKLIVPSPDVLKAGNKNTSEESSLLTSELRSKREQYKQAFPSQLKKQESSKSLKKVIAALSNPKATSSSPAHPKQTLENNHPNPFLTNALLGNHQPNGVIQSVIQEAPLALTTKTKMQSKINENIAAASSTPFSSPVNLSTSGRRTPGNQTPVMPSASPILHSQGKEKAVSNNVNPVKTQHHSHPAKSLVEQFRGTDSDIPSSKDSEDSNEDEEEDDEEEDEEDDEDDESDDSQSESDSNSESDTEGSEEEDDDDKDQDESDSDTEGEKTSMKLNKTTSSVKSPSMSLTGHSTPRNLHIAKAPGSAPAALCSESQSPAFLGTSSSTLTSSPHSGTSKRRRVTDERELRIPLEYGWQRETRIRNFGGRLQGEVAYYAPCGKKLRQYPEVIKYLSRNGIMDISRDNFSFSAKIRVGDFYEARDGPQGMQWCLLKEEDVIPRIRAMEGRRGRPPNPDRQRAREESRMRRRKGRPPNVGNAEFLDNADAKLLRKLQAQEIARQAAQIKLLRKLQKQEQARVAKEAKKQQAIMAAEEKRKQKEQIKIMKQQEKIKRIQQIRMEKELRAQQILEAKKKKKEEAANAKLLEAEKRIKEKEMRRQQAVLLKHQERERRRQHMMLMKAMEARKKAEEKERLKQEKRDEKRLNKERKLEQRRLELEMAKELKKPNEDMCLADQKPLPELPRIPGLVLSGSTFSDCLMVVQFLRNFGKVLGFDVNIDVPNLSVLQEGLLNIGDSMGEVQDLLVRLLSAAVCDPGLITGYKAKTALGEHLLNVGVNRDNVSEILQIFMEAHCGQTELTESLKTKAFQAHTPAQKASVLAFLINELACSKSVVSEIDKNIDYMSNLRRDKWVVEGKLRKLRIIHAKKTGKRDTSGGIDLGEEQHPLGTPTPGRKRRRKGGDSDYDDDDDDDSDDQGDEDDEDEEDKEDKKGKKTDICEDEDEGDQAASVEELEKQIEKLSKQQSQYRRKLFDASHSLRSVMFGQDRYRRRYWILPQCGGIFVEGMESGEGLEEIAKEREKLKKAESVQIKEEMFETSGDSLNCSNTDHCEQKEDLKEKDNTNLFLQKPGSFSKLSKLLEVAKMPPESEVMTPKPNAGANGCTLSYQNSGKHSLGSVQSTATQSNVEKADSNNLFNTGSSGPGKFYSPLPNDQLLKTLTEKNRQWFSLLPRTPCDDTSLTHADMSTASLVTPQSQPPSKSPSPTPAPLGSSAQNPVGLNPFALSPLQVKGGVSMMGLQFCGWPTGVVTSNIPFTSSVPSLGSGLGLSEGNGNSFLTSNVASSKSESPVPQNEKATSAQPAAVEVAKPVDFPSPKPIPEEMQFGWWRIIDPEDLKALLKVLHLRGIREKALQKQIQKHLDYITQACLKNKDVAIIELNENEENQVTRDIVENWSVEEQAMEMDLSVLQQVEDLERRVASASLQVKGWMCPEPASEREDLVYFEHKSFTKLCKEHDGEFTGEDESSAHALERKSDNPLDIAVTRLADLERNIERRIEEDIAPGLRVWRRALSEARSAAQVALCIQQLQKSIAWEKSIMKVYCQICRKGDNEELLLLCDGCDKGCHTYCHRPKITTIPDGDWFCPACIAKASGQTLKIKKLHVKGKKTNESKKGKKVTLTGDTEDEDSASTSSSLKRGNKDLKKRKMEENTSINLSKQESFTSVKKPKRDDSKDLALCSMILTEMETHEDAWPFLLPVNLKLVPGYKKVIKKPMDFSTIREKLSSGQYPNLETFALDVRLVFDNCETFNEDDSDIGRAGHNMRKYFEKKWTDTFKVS
#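 BAZ2B (50 nM) with biotin-H3(5-23)K14Ac peptide (50 nM) in PBS pH 7.4, 0.01% Tween-20, preformed 30 min, then compound 30 min at room temperature; top concentration 110uM. AlphaScreen streptavidin donor/nickel chelate acceptor beads (10 ug/mL final), 20 min dark, signal read.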
# VDR inh: blocks the human vitamin D receptor. P11473. VDR-SRC2-3 peptide fluorescence polarization, 2 h. Potency, µM, for the others: max response, negative = inhibition, most hits filed as inhibitors. 0.93% of 400,000 active; note: % is set by controls: 0 for no effect and ±100 for the full control effect
#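 Compounds are added to VDR with labelled SRC2-3 coactivator peptide and held 2 h at room temperature. Inhibition of the VDR–peptide interaction is then read as a change in fluorescence polarization.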
# Starred values were filed as active, the others as inactive; ? = inconclusive; nt = not tested or not shown; [ ] = dose if it differs, or a comment. Calls come from the whole dose curve; as a rule, active = well fitted curve in the direction sought with a large enough effect; inconclusive = small, poorly fitted or top-dose-only effect, or another doubt; inactive = no such curve, though single readings can be large; an effect the other way counts as inactive or inconclusive. Potency is the fitted concentration of half-maximal effect.
SMILES,L3MBTL1 block,JMJD2A Tudor,HP1b binding inh,PLK1 PBD block,BAZ2B block,VDR inh
Nc1ccccc1C(=O)C[C@H](N)C(=O)O,nt,18µM*,2%,-9%,nt,-1%
CC1(C)Nc2ccc(O)cc2-c2c1ssc2=S,?,40µM*,50µM*,27µM*,45µM*,?
CCOC(=O)CSc1nc(N)c(C#N)c(-c2ccc(OCC)cc2)c1C#N,9%,-10%,20%,-10%,-4%,18%
COC(=O)C(CCSC)NC(=O)C1CCN(c2ncnc3c2nc2n3CCCCC2)CC1 (stereo not drawn),nt,4%,16%,nt,4%,16%
CC(C)c1nc(Cl)c(C#N)c2c1CSC(C)(C)C2,5%,7%,15%,-8%,3%,-3%
CCn1c(SCC(=O)N/N=C/C=C/c2ccco2)nc2ccccc21,35µM*,?,-9%,?,45µM*,?
O=C(O)c1ccccc1C(=O)NCc1ccc2c(c1)OCO2,nt,32µM*,?,-10%,-8%,-9%
CC1CN(CC(=O)NCc2ccc(Cl)cc2)CC(C)O1 (stereo not drawn),-2%,-1%,55%,-9%,-3%,3%
O=C(N1CCc2cc([S+](=O)([O-])N3CCN([S+](=O)([O-])c4c(F)cccc4F)CC3)ccc2C1)C(F)(F)F,nt,-18%,nt,nt,nt,nt
O=C(NC1CCSC1=O)C1CCCCC1 (stereo not drawn),11%,-12%,34%,5%,-6%,12%
Cc1cccc(-c2nc(NCCCN3CCOCC3)c3ccccc3n2)c1,nt,-21%,9%,11%,-12%,-11%
O=C(O)CCCN1C(=O)/C(=C/C=C/c2ccco2)SC1=S,0.71µM*,5.6µM*,14µM*,?,4µM*,0%
CCOc1ccc(NC(C)c2cc(Cl)ccc2O)cc1 (stereo not drawn),?,?,?,-3%,35µM*,1%
Cc1nc2cc(C(=O)O)ccc2n1-c1ccc(C(C)C)cc1,nt,-27%,-6%,nt,?,-12%
COc1ccccc1N1Cc2ccccc2C1,-13%,50µM*,1%,?,56µM*,-17%
O=C(Nc1ccc(C(=O)O)cc1)/C(=C\C=C\c1ccccc1)NC(=O)c1cccc(Br)c1,-24%,-33%,7%,?,56µM*,3%
CC(C)OC(=O)c1cccc(C(=O)Oc2ccc(Br)cc2)n1,2%,1%,41%,-18%,9%,-22%
Oc1ccc2cccnc2c1,-5%,?,4%,27µM*,2%,-6%
O=C1C(NS(=O)(=O)c2ccccc2)=C(N2CCN(c3ccc(F)cc3)CC2)C(=O)c2ccccc21,?,?,10µM*,?,4µM*,?
CCCCCCSC1=C(C#N)C(=O)NC2(CCCCC2)S1,-13%,56µM*,?,27µM*,?,?
C=CCn1c(C(C)NC(=O)c2ccc(C)cc2)n[nH]c1=S (stereo not drawn),13%,8.9µM*,24%,-12%,3%,-4%
COc1ccc(-n2c(-c3cnccn3)n[nH]c2=S)cc1,1%,8.9µM*,15%,-6%,?,-9%
COC(=O)N1C(=O)[C@@](c2ccccc2)(C2CCCCC2)N1C(=O)OC,1%,-13%,39%,?,-38%,?
Cc1nn(C)cc1-c1n[nH]c(=S)n1-c1ccc(F)cc1,4%,5.6µM*,16%,-14%,-20%,-10%
O=C(Nc1cccc(NC(=O)c2cccs2)c1)c1ccc2c(c1)OCCO2,5%,-16%,-1%,-10%,-17%,9%

# Compound activity as filed in PubChem BioAssay.
